WRN inhibitor: qHTS for Inhibitors of WRN Helicase; Bifunctional 3'-5' exonuclease/ATP-dependent helicase WRN (Homo sapiens), Q14191; WRN helicase unwinding, fluorescent forked duplex, kinetic; Potency, µM (doses to about 114 µM), without a hit: at the highest dose activity change, negative = inhibition, usual class: inhibitors; 360,000 compounds, 0.46% hits; AID 651768, 2012; note: potency is the fitted concentration of half-maximal effect; % is set by controls: 0 for no effect and ±100 for the full control effect; nearly all actives have a fitted effect of over 55% in size
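Kinetic red-fluorescence monitoring (525/598 nm) tracks WRN helicase activity after 100 nM fluorophore-quencher forked duplex and 2 mM ATP are added to 20 nM enzyme pretreated 15 min at room temperature with compound.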
PI5P4Ka inh: qHTS for Inhibitors of phosphatidylinositol 5-phosphate 4-kinase (PI5P4K); max response, %; PI5P4Kalpha enzyme, ADP-Glo luminescence, 60 min; stronger effect = lower value; Phosphatidylinositol 5-phosphate 4-kinase type-2 alpha (Homo sapiens), P48426; AID 652105, 2013; 330,000 compounds, 1.2% hits; active = max response of -50% or lower; inconclusive = between -30% and -50%; inactive = -30% or higher; note: value at the top dose of about 77 µM; % is set by controls: 0 for no effect and ±100 for the full control effect
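Luminescence from ADP-Glo served as readout of PI5P4Kalpha activity in a qHTS format. Reaction: enzyme, substrate, compound, ATP at 5 microM final, 60 min at RT.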
Pol beta inh: qHTS Assay for Inhibitors of DNA Polymerase Beta. Potency, µM (top dose mostly 114 µM), for inactives: at the top dose activity change, negative = inhibition, most hits filed as inhibitors. Pol beta primer extension/strand displacement, fluorescence kinetic. 340,000 compounds, 1.3% hits. AID 485314, 2010; note: potency is the fitted concentration of half-maximal effect; % is set by controls: 0 for no effect and ±100 for the full control effect
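Reaction started by 50 nM substrate onto compound-treated Pol beta (10 nM, 15 min preincubation, room temperature); plates read at 0 min and 10 min. Normalized concentration-effect data fitted by four-parameter Hill equation.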
Pol iota inh: qHTS for Inhibitors of Polymerase Iota. 390,000 compounds, 1% hits. DNA polymerase iota (Homo sapiens), Q9UNA4. Pol iota fluorescent replication assay, 10 min. Potency, µM (titrated, usually from 115 µM), for inactives: at the highest dose activity, negative = inhibition, usual class: inhibitors; note: potency is the fitted concentration of half-maximal effect
Target sequence (Q9UNA4 whole entry, looked up): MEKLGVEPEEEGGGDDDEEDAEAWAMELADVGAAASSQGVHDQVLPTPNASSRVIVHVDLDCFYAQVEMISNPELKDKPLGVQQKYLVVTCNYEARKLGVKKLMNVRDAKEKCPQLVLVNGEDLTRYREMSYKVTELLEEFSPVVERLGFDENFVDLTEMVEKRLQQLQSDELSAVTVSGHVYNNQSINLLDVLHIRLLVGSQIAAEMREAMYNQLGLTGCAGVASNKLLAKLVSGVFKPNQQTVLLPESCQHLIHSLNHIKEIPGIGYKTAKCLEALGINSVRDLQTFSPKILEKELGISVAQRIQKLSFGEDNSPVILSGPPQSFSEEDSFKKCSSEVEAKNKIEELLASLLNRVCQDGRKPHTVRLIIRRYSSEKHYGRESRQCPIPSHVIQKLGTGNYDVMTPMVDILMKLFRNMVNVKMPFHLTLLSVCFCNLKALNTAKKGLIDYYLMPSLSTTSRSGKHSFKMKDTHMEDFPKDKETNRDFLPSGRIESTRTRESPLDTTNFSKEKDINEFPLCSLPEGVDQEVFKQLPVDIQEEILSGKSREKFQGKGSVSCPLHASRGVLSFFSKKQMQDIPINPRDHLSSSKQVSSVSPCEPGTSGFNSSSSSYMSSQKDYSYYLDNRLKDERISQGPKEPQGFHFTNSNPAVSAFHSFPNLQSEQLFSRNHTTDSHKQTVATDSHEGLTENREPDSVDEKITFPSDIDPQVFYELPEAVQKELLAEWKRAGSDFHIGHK
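Pol iota at 10 nM preincubated 15 min with compounds at room temperature; reaction started with fluorescent substrate, 50 nM final. Fluorescence read kinetically at 0 and 10 min; buffer-only wells as negative control.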
Pol kappa inh: qHTS for Inhibitors of Polymerase Kappa. Potency, µM (doses to about 107 µM), for inactives: at the top dose activity, negative = inhibition, usual class: inhibitors. DNA polymerase kappa (Homo sapiens), Q9UBT6. purified Pol kappa, fluorescent DNA synthesis assay, 10 min. 400,000 compounds, 0.53% hits; note: potency is the fitted concentration of half-maximal effect; % is set by controls: 0 for no effect and ±100 for the full control effect
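Pol kappa 10 nM + cpd, 15 min RT; start w/ substrate 50 nM final; fluorescence kinetic read, 0 and 10 min. Neg ctrl: buffer, no enzyme.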
Pol eta inh: qHTS for Inhibitors of Polymerase Eta; DNA polymerase eta (Homo sapiens), Q9Y253; recombinant Pol eta, fluorescent DNA replication assay; Potency, µM (highest dose often 114 µM), for the others: top-dose activity change, negative = inhibition, most hits filed as inhibitors; 390,000 compounds, 1.2% hits; AID 588591, 2011; note: potency is the fitted concentration of half-maximal effect; % is set by controls: 0 for no effect and ±100 for the full control effect
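Pol eta at 10 nM preincubated with compounds 15 min at room temperature; reaction started with fluorescent substrate (50 nM final) and read kinetically at 0 and 10 min.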
* marks the source's active call; other numbers are inactive results; ? = inconclusive; . = not tested or not shown; [ ] = remark or other dose. An excerpt weighted towards active compounds, which were near 2.8% of everything screened. Unless noted, calls come from the whole dose curve; as a rule, active = well fitted curve in the direction sought with a large enough effect; inconclusive = small, poorly fitted or top-dose-only effect, or another doubt; inactive = no such curve, though single readings can be large; an effect the other way counts as inactive or inconclusive.

SMILES | WRN inhibitor | PI5P4Ka inh | Pol beta inh | Pol iota inh | Pol kappa inh | Pol eta inh
COc1ccc(NC(=O)c2ccc3[nH]c(C)cc(=O)c3c2)cc1 | . | . | 4.3% | -2.7% | -1.8% | 2.4%
Cc1cccc(C(=O)N2CCc3cc(CNC(=O)c4ccnn4C)ccc32)c1 | . | . | 4.7% | -24.7% | -6.4%[60.1 µM] | 10.6%
O=C(C1=C(O)C(=O)N(Cc2ccco2)C1c1cccnc1)c1cc2ccccc2o1 (centres undefined) | -31.5% | -19.4 | 6.5% | ? | -23.1% | ?
Cc1ccn2c(=O)nc(SCC(=O)Nc3ccc4c(c3)OCCO4)nc2c1 | -4.1%[11.6 µM] | ? | . | 56.2µM* | -11.0% | ?
Cc1nn(Cc2ccc(Cl)c(Cl)c2)c(C)c1NC(=O)c1cc(-c2ccco2)on1 | -9.7% | . | 44.7µM* | 12.4% | -23.9% | -4.2%
COc1ccc(-n2nc(C(=O)Nc3ccc(C(C)=O)cc3)nc2-c2ccccc2)cc1 | . | . | -20.2% | 44.7% | -4.4% | -14.8%
COCCNC(=O)C(=O)Nc1c2c(nn1-c1ccccc1)CS(=O)(=O)C2 | . | . | 51.5% | -6.9% | -8.6%[60.1 µM] | 6.2%
Cc1ccc(CC(=O)NO)cc1 | . | . | . | 14.2% | 2.5% | .
Nc1cccc2[nH]c(C(F)(F)F)nc12 | -97.5% | ? | ? | 39.8µM* | ? | 79.4µM*
O=c1[nH]c(/C=C\c2ccccc2F)nc(O)c1[N+](=O)[O-] | -9.8% | -71.9* | 15.0% | ? | -20.8% | -1.5%
Cc1ccc(S(=O)(=O)NC(=O)c2ccc(-c3ccc(-c4ccccc4)cc3)o2)c(C)c1 | . | . | 56.2µM* | . | . | .
COc1ccc2c(c1)Cc1sc(NC(=O)c3cccc(Cl)c3)nc1-2 | . | . | 0.8% | 10µM* | -8.3%[60.1 µM] | -15.9%
COC(=O)c1sc(S(=O)(=O)Nc2c(C)nn(C)c2C)c(C(=O)OC)c1C | 4.2% | 2.7 | . | -11.8% | -9.3% | -25.6%
Cc1ccc(NC(=O)/C(C#N)=C/c2ccc(-c3ccc(Cl)c(C(=O)O)c3)o2)cc1C | . | . | -20.8% | -22.7% | ? | -9.1%
O=C(CCCCCn1c(=O)c2sccc2n(CC(=O)Nc2cccc(Cl)c2)c1=O)NCc1ccc2c(c1)OCO2 | . | . | -2.8% | -7.0% | 5.8% | -1.6%
COc1cc(/C=C2\C(=O)NN(c3ccccc3)C2=O)ccc1OCC(N)=O | . | . | -25.9% | . | . | .
CC(C)S(=O)(=O)c1nsc2nc(=O)c(/C=C3\C=Nc4ccccc43)c(N)n12 | -10.7%[11.6 µM] | -78.8* | 39.8µM* | -11.9% | ? | 31.6µM*
O=C(CSc1nnc(C2CC2)n1C1CC1)c1ccc(F)c(F)c1 | 1.6% | -9.1 | . | 6.3% | -0.4% | 1.4%
O=C(Cc1ccccc1)NC1(O)C(=O)c2ccccc2C1=O | -1.8%[11.6 µM] | -5.0 | 30.9% | 7.08µM* | -1.2% | ?
Cc1cc(-c2ccc(N=Nc3c(S(=O)(=O)O)cc4cc(S(=O)(=O)O)cc(N)c4c3O)c(C)c2)ccc1N=Nc1c(S(=O)(=O)O)cc2cc(S(=O)(=O)O)cc(N)c2c1O | . | . | . | . | 0.891µM* | .
COc1cc(O)ccc1C(C)=O | . | . | . | . | -2.9%[60.1 µM] | .
O=C(CSc1nnc(-c2ccco2)o1)c1ccc[nH]1 | -26.8% | -85.6* | 14.1µM* | 14.1µM* | ? | ?
Cc1ccc(S(=O)(=O)C(CNC(=O)C(=O)NCCc2ccccc2)c2cccs2)cc1 (centres undefined) | . | . | -0.2% | 5.5% | -12.4%[60.1 µM] | -5.8%
O=C(Cn1cnc2c(oc3ccccc32)c1=O)NCc1ccccc1 | -4.3% | 2.9 | 25.1µM* | -1.2% | 2.6% | 4.9%
COc1cccc2cc(C(=O)C3=C(O)C(=O)N(Cc4ccco4)C3c3cccnc3)oc12 (centres undefined) | -9.7%[57.1 µM] | 0.3 | -1.4% | 4.0% | -12.1% | 3.55µM*
SMILES | WRN inhibitor | PI5P4Ka inh | Pol beta inh | Pol iota inh | Pol kappa inh | Pol eta inh
Cc1sc2nc3ccc(NCc4ccco4)nn3c(=O)c2c1C | ? | -15.7 | ? | ? | -35.5% | ?
CCS(=O)(=O)C1=NSC2=NC(=O)/C(=C\c3ccc(OC(=O)c4ccco4)cc3)C(=N)N21 | -15.9% | -86.9* | -21.5% | ? | 3.5% | 79.4µM*
Cc1c(Cl)cccc1Nc1n[nH]c(=S)s1 | -12.0% | -88.0* | . | -24.8% | -0.4% | -11.5%
COc1ccc(CNC(=O)CCc2c(C)c3cc4c(C)c(C)oc4cc3oc2=O)cc1OC | . | . | 1.58µM* | -15.6% | -17.9% | -17.4%
Cc1ccc(-c2nc(SCC(=O)N(C)c3c(N)n(Cc4ccccc4)c(=O)[nH]c3=O)n[nH]2)cc1 | -0.7% | 0.0 | 89.1µM* | 31.3% | -3.5% | -23.1%
O=C1ON=C(c2ccccc2)/C1=C/c1ccccc1 | -3.4% | -27.6 | 8.2% | -8.0% | 11.9% | -0.3%
CCOC(=O)c1c(C)oc2ncnc(Nc3ccc(OCC)cc3)c12 | . | . | 2.1% | 26.3% | -1.0% | -26.2%
FC(F)(F)c1nnc2ccc(NCn3nnc4ccccc43)nn12 | -10.2%[57.1 µM] | -10.0 | -15.1% | -0.1% | 4.2% | 89.1µM*
COC(=O)CSc1n[nH]c(=S)s1 | 6.3% | -21.0 | 3.1% | 22.0% | 5.7% | -4.2%
C=CCc1cccc2cc(C(=O)Nc3ccc(F)cc3)c(=O)oc12 | 6.8% | -4.7 | -29.6% | 2.5% | -24.8% | -0.9%
CN1/C(=C/c2cccc[n+]2CCO)Sc2ccccc21 | 0.5% | -7.6 | ? | 45.1% | 7.5% | -13.3%
COCCCNC(=O)CCCn1c(SCC(=O)c2ccc(F)cc2)nc2c(sc3ccccc32)c1=O | . | . | -13.7% | 6.4% | -10.4% | -8.4%
c1ccc(-c2nnc3sc(Cc4cccs4)nn23)cc1 | -9.3% | . | 44.7µM* | ? | -15.1% | 3.1%
CCCN(CC(=O)Nc1ccccc1C)C(=O)CCl | -9.2% | 2.5 | -14.2% | 85.0% | -0.4% | 18.8%
